Experimental data: PubChem BioAssay (NCATS)
Records with an inconclusive call do not appear. Calls of active or inactive are those of the source. Calls follow the shape of the dose curve; as a rule, active = well fitted inhibition curve with a large enough effect; inconclusive = small, poorly fitted or top-dose-only effect; inactive = flat fitted curve, though single readings scatter.

The compounds below were run on CP325 (assay: qHTS profiling for inhibitors of Plasmodium falciparum proliferation (AID 504749;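 also: 0% = DMSO vehicle and full inhibition = artemisinin control; nearly all actives have a fitted effect of over 60% in size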)). Settings: P. falciparum in erythrocytes, SYBR Green DNA, 72 h; series mostly up to 12.8 µM; activity, negative = inhibition: at the top concentration.
How it was run: (§1)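 Three-day growth assay of blood-stage parasites in erythrocytes (0.3% parasitemia, 2.5% hematocrit) at 37 C, 5% CO2, quantified by SYBR Green DNA staining after overnight detergent lysis.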

activity, negative = inhibition, inactive:
CC1(C)S[C@H]2C(NC(=O)[C@@H](N)c3ccc(O)cc3)C(=O)N2[C@@H]1C(=O)O (some centres undefined) 4% [at 28.7 µM], CN(C)CCc1c[nH]c2ccc(CC3COC(=O)N3)cc12 (centres undefined) -0.497% [at 28.7 µM], C[C@@]12CCC(=O)C=C1C=CC1C2CC[C@]2(C)C1CC[C@@]21CCC(=O)O1 (some centres undefined) -1.18% [at 28.7 µM], CC(C)Oc1ccc2c(=O)cc(-c3ccccc3)oc2c1 -1.64% [at 28.7 µM], CCCCCCCCCc1ccc(OCCOCCOCCOCCOCCOCCOCCOCCOCCO)cc1 -19.7% [at 28.7 µM], CC(=O)O[C@@]1(C(C)=O)CCC2C3CC(C)C4=CC(=O)CC[C@@]4(C)C3CC[C@]21C (some centres undefined) -3.53% [at 28.7 µM], N[C@@H]1C(O)OC(CO)C(O)C1O (some centres undefined) -15.1% [at 28.7 µM], CC(=O)OCC(=O)[C@@]12OC3(CCCC3)OC1CC1C3CCC4=CC(=O)C=C[C@@]4(C)[C@]3(F)C(O)C[C@]12C (some centres undefined) -3.21% [at 28.7 µM], C=Cc1c(C)/c2[n-]/c1=C\c1[n-]c(c(CC)c1C)/C=c1\[n-]c3c(c1C)C(=O)C(C(=O)[O-])C=3c1[n-]c(c(C)c1CCC(=O)[O-])\C=2.[Cu].[Na+].[Na+] (centres undefined) -11.9% [at 28.7 µM], CC(=O)[C@]1(O)CCC2C3C=C(Cl)C4=CC(=O)C5CC5[C@@]4(C)C3CC[C@]21C (some centres undefined) -10.5% [at 28.7 µM], COC1OC(CO)C(OC2OC(C(=O)O)C(OC3OC(COS(=O)(=O)O)C(OC4OC(C(=O)O)C(OC5OC(CO)C(OC6OC(C(=O)O)C(OC7OC(COS(=O)(=O)O)C(OC8OC(C(=O)O)=C[C@H](O)C8OS(=O)(=O)O)C(O)C7NC(C)=O)[C@@H](O)C6O)C(O)C5NC(C)=O)[C@@H](O)C4O)C(O)C3NC(C)=O)[C@@H](O)C2O)C(O)C1NC(C)=O (some centres undefined) -10.2% [at 28.7 µM], C[C@@]12C=CC(=O)C=C1CCC1C3CC(O)[C@@](O)(C(=O)CO)[C@]3(C)CC(O)[C@]12F (some centres undefined) -5.19% [at 28.7 µM], CCC1OC(=O)C(C)[C@@H](O[C@H]2C[C@@](C)(OC)C(O)C(C)O2)C(C)[C@@H](O[C@@H]2OC(C)CC(N(C)C)C2O)[C@@](C)(O)CC(C)C(=O)[C@@H](C)C(O)[C@]1(C)O (some centres undefined) -16.4% [at 28.7 µM], CC1C2CCC3C4CC=C5CC(N(C)C)CC[C@@]5(C)C4CC[C@@]32CN1C (some centres undefined) 3.81% [at 28.7 µM], COC1CC(O[C@H]2/C(C)=C/CC3CC(C[C@]4(CCC(C)C(C5CCCCC5)O4)O3)OC(=O)[C@H]3C=C(C)/C(=N/O)C4OC/C(=C\C=C\[C@@H]2C)[C@@]43O)OC(C)C1O (some centres undefined) -18.6% [at 28.7 µM], CCC(C)C(=O)OC1CC(O)C=C2C=CC(C)C(CCC(O)CC(O)CC(=O)O)C21 (centres undefined) 8.29% [at 28.7 µM], OCC1OC(n2cnc3c(=S)nc[nH]c32)C(O)C1O (centres undefined) -2.83% [at 28.7 µM]

These compounds were tested on CP329 in the same assay as above. Settings: P. falciparum in erythrocytes, SYBR Green DNA, 72 h; series mostly up to 12.8 µM; activity, negative = inhibition: at the top concentration.
How it was run: as §1

activity, negative = inhibition, inactive:
CC1(C)S[C@H]2C(NC(=O)[C@@H](N)c3ccc(O)cc3)C(=O)N2[C@@H]1C(=O)O (some centres undefined) 6.53% [at 28.7 µM], CN(C)CCc1c[nH]c2ccc(CC3COC(=O)N3)cc12 (centres undefined) 0.0733% [at 28.7 µM], C[C@@]12CCC(=O)C=C1C=CC1C2CC[C@]2(C)C1CC[C@@]21CCC(=O)O1 (some centres undefined) -2.21% [at 28.7 µM], CC(C)Oc1ccc2c(=O)cc(-c3ccccc3)oc2c1 -5.27% [at 28.7 µM], CCCCCCCCCc1ccc(OCCOCCOCCOCCOCCOCCOCCOCCOCCO)cc1 -5.72% [at 28.7 µM], CC(=O)O[C@@]1(C(C)=O)CCC2C3CC(C)C4=CC(=O)CC[C@@]4(C)C3CC[C@]21C (some centres undefined) 0.0348% [at 28.7 µM], N[C@@H]1C(O)OC(CO)C(O)C1O (some centres undefined) -19.4% [at 28.7 µM], CC(=O)OCC(=O)[C@@]12OC3(CCCC3)OC1CC1C3CCC4=CC(=O)C=C[C@@]4(C)[C@]3(F)C(O)C[C@]12C (some centres undefined) 4.06% [at 28.7 µM], C=Cc1c(C)/c2[n-]/c1=C\c1[n-]c(c(CC)c1C)/C=c1\[n-]c3c(c1C)C(=O)C(C(=O)[O-])C=3c1[n-]c(c(C)c1CCC(=O)[O-])\C=2.[Cu].[Na+].[Na+] (centres undefined) -3.01% [at 28.7 µM], CC(=O)[C@]1(O)CCC2C3C=C(Cl)C4=CC(=O)C5CC5[C@@]4(C)C3CC[C@]21C (some centres undefined) -5.26% [at 28.7 µM], COC1OC(CO)C(OC2OC(C(=O)O)C(OC3OC(COS(=O)(=O)O)C(OC4OC(C(=O)O)C(OC5OC(CO)C(OC6OC(C(=O)O)C(OC7OC(COS(=O)(=O)O)C(OC8OC(C(=O)O)=C[C@H](O)C8OS(=O)(=O)O)C(O)C7NC(C)=O)[C@@H](O)C6O)C(O)C5NC(C)=O)[C@@H](O)C4O)C(O)C3NC(C)=O)[C@@H](O)C2O)C(O)C1NC(C)=O (some centres undefined) 6.54% [at 28.7 µM], C[C@@]12C=CC(=O)C=C1CCC1C3CC(O)[C@@](O)(C(=O)CO)[C@]3(C)CC(O)[C@]12F (some centres undefined) 3.71% [at 28.7 µM], CCC1OC(=O)C(C)[C@@H](O[C@H]2C[C@@](C)(OC)C(O)C(C)O2)C(C)[C@@H](O[C@@H]2OC(C)CC(N(C)C)C2O)[C@@](C)(O)CC(C)C(=O)[C@@H](C)C(O)[C@]1(C)O (some centres undefined) -14.8% [at 28.7 µM], CC1C2CCC3C4CC=C5CC(N(C)C)CC[C@@]5(C)C4CC[C@@]32CN1C (some centres undefined) -1.22% [at 28.7 µM], COC1CC(O[C@H]2/C(C)=C/CC3CC(C[C@]4(CCC(C)C(C5CCCCC5)O4)O3)OC(=O)[C@H]3C=C(C)/C(=N/O)C4OC/C(=C\C=C\[C@@H]2C)[C@@]43O)OC(C)C1O (some centres undefined) -5.49% [at 28.7 µM], CCC(C)C(=O)OC1CC(O)C=C2C=CC(C)C(CCC(O)CC(O)CC(=O)O)C21 (centres undefined) 7.47% [at 28.7 µM], OCC1OC(n2cnc3c(=S)nc[nH]c32)C(O)C1O (centres undefined) -3.46% [at 28.7 µM]
